The full ranking holds about 8,300 sequences; the median of “log2 fold change of degron read counts, EGFP-low vs EGFP+ sorted cells (limma voom), compound-induced degradation” is about -1.1, and the highest 2% start at about 3.2. This is one part of a sample in which the highest values are shown more often than they occur.

The experiment concerns the target T1, CRBN, Q96SW2.
T1 chain: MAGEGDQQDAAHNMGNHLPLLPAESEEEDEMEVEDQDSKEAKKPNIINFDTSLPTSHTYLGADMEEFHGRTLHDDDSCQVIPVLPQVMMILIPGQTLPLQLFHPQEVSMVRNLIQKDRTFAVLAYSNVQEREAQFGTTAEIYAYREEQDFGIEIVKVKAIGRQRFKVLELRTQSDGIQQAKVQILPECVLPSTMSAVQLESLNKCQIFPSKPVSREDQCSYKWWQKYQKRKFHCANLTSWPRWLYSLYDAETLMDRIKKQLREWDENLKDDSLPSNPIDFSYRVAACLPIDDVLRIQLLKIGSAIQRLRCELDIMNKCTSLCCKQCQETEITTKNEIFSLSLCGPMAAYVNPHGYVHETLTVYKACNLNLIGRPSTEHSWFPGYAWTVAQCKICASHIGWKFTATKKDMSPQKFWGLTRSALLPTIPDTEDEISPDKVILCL
Kind of experiment: log2 fold change of degron read counts, EGFP-low vs EGFP+ sorted cells (limma voom), compound-induced degradation; higher = more compound-induced degradation of the degron-EGFP fusion; degrons are variants of IKZF1/3 zinc finger 2; compound dose not given here. The settings on record: Jurkat, 18 h.

[1] abbreviates: compound: compound 19 (5-tert-butyl-thalidomide).
[2] abbreviates: compound: compound 22 (5-morpholino-thalidomide).
Where [3] appears, read: compound: compound 33 (diphenyl IMiD analogue).
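Also: pooled lentiviral library of zinc finger degron-EGFP fusions in mCherry-positive Jurkat cells, FACS-sorted after compound exposure, with degron abundance counted by next-generation sequencing.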

As for FTCPICGRYFTQKGNLLRHIKL [46F_47T_49P_50I_52G_53R_54Y_55F_67L_, Q9UKT9], the “log2 fold change of degron read counts” value is, setting by setting: under setting [1], -0.651; under setting [2], -0.614; under setting [3], 0.487; (compound: thalidomide) 0.782.
The corresponding values for LACNQCGFLCTQKGNLLRHIKL [46L_47A_49N_50Q_52G_53F_54L_55C_67L_, Q9UKT9] are -1.52, -2.34, -2.08 and -1.99.
Take LCCEICGFKCTQKGNLLRHIKL [46L_47C_49E_50I_52G_53F_54K_55C_67L_, Q9UKT9]: the “log2 fold change of degron read counts” value is 2 under setting [1], 1.83 under setting [2], -0.183 under setting [3] and 2.48 (compound: thalidomide).
On to LACEICGFKCTQKGNLLRHIKL [46L_47A_49E_50I_52G_53F_54K_55C_67L_, Q9UKT9], for which the “log2 fold change of degron read counts” value is, setting by setting: under setting [1], 3.4; under setting [2], 1.5; under setting [3], -1.07; (compound: thalidomide) 0.917.
In the same order, the values of LDCEICGFKCTQKGNLLRHIKL [46L_47D_49E_50I_52G_53F_54K_55C_67L_, Q9UKT9] are -0.859, -1.7, -1.79 and -0.369.
In the same order, the values of LSCEICGFKCTQKGNLLRHIKL [46L_47S_49E_50I_52G_53F_54K_55C_67L_, Q9UKT9] are 2.27, 1.7, -0.728 and 1.09.
Regarding LLCEICGFKCTQKGNLLRHIKL [46L_47L_49E_50I_52G_53F_54K_55C_67L_, Q9UKT9], the “log2 fold change of degron read counts” value under setting [1] is 0.0968, the “log2 fold change of degron read counts” value under setting [2] is -1.51, the “log2 fold change of degron read counts” value under setting [3] was -0.463 and the “log2 fold change of degron read counts” value (compound: thalidomide) was 1.96.
For the sequence LFCEICGFKCTQKGNLLRHIKL [46L_47F_49E_50I_52G_53F_54K_55C_67L_, Q9UKT9], the “log2 fold change of degron read counts” value under setting [1] was found to be 3.22, the “log2 fold change of degron read counts” value under setting [2] is 3.15, the “log2 fold change of degron read counts” value under setting [3] turned out to be 0.657 and the “log2 fold change of degron read counts” value (compound: thalidomide) stood at 1.64.
Consider LTCEICGFKCTQKGNLLRHIKL [46L_47T_49E_50I_52G_53F_54K_55C_67L_, Q9UKT9], for which the “log2 fold change of degron read counts” value is 0.899 under setting [1], 1.56 under setting [2], -0.216 under setting [3] and 2.39 (compound: thalidomide).
In the same order, the values of LECEICGFKCTQKGNLLRHIKL [46L_47E_49E_50I_52G_53F_54K_55C_67L_, Q9UKT9] are -0.0668, -1.67, -0.528 and 2.53.
In the same order, the values of LICEICGFKCTQKGNLLRHIKL [46L_47I_49E_50I_52G_53F_54K_55C_67L_, Q9UKT9] are 0.236, 1.62, 0.617 and 2.72.
In the case of LYCEICGFKCTQKGNLLRHIKL [46L_47Y_49E_50I_52G_53F_54K_55C_67L_, Q9UKT9], the “log2 fold change of degron read counts” value is, setting by setting: under setting [1], 3.6; under setting [2], 3.16; under setting [3], 1.42; (compound: thalidomide) 1.42.
As to LQCEICGFKCTQKGNLLRHIKL [46L_47Q_49E_50I_52G_53F_54K_55C_67L_, Q9UKT9], the “log2 fold change of degron read counts” value under setting [1] is 0.755, the “log2 fold change of degron read counts” value under setting [2] stood at 1.87, the “log2 fold change of degron read counts” value under setting [3] is 0.3 and the “log2 fold change of degron read counts” value (compound: thalidomide) was determined as 3.27.
The corresponding values for LWCEICGFKCTQKGNLLRHIKL [46L_47W_49E_50I_52G_53F_54K_55C_67L_, Q9UKT9] are 3.29, 3.25, 1.64 and 1.24.
The corresponding values for FLCPVCGAHFTQKGNLLRHIKL [46F_47L_49P_50V_52G_53A_54H_55F_67L_, Q9UKT9] are -0.298, -0.793, 1.34 and 0.943.
For LVCEICGFPCTQKGNLLRHIKL [46L_47V_49E_50I_52G_53F_54P_55C_67L_, Q9UKT9], the “log2 fold change of degron read counts” value under setting [1] is -1.74, the “log2 fold change of degron read counts” value under setting [2] is -0.966, the “log2 fold change of degron read counts” value under setting [3] is -1.5 and the “log2 fold change of degron read counts” value (compound: thalidomide) is -0.424.
For the sequence FVCPICGRIFTQKGNLLRHIKL [46F_47V_49P_50I_52G_53R_54I_55F_67L_, Q9UKT9], the “log2 fold change of degron read counts” value was -1.17 under setting [1], -0.629 under setting [2], 1.04 under setting [3] and 1.32 (compound: thalidomide).
In the same order, the values of FQCPICGHTFTQKGNLLRHIKL [46F_47Q_49P_50I_52G_53H_54T_55F_67L_, Q9UKT9] are -2.53, -2.01, -1.64 and 0.116.

These data come from the supplement of paper PMC12645437, “Orthogonal IMiD-Degron Pairs Induce Selective Protein Degradation in Cells” (ACS Chemical Biology, 2025).
